According to PubChem BioAssay AID1159580 (chemical genetic matrix, 2015):
The whole screen tested about 5,500 compounds, of which about 2,000 (36%) were called active. About 18% were inconclusive and are not listed. Rule as the data show it: active = normalized growth mostly below about 0.91 (no sharp cut-off); inconclusive = no clear call, values can overlap the other calls; inactive = mostly above about 0.92. This is one part of the list.

Assay: chemical genetic growth profiling, strain panel (AID 1159580);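 also: tested at 20 µM; growth read once vehicle control cultures reached saturation at 30 °C; 1 = growth at the plate median or of vehicle wells; lower values mean less growth of the strain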
Details: growth OD

Measured: normalized growth

O=C(CCc1nc(-c2ccc(Cl)cc2)no1)NNS(=O)(=O)c1cc(Cl)c(Cl)cc1Cl
inactive: S. cerevisiae deletion strains, locus YAL013W, strain DEP1, active compounds read low 1.01 | S. cerevisiae deletion strains, locus YBR229C, strain ROT2, active compounds read low 1.01 | S. cerevisiae deletion strains, locus YCL061C, strain MRC1, active compounds read low 1.01 | S. cerevisiae deletion strains, locus YDL101C, strain DUN1, active compounds read low 1.03 | S. cerevisiae deletion strains, locus YDL134C, strain PPH21, active compounds read low 1 | S. cerevisiae deletion strains, locus YDR150W, strain NUM1, active compounds read low 0.998 | S. cerevisiae deletion strains, locus YEL061C, strain CIN8, active compounds read low 0.961 | S. cerevisiae deletion strains, locus YGR078C, strain PAC10, active compounds read low 1.02 | S. cerevisiae deletion strains, locus YHR030C, strain SLT2, active compounds read low 0.98 | S. cerevisiae deletion strains, locus YHR087W, strain rtc3, active compounds read low 0.958 | S. cerevisiae deletion strains, locus YJR043C, strain POL32, active compounds read low 0.999 | S. cerevisiae deletion strains, locus YJR075W, strain HOC1, active compounds read low 0.994 | S. cerevisiae deletion strains, locus YLR039C, strain RIC1, active compounds read low 0.971 | S. cerevisiae deletion strains, locus YLR058C, strain SHM2 (second series), active compounds read low 1.01 | S. cerevisiae deletion strains, locus YLR085C, strain ARP6, active compounds read low 1 | S. cerevisiae deletion strains, locus YLR262C, strain YPT6, active compounds read low 1.03 | S. cerevisiae deletion strains, locus YML094W, strain GIM5, active compounds read low 0.968 | S. cerevisiae deletion strains, locus YMR219W, strain ESC1, active compounds read low 1 | S. cerevisiae deletion strains, locus YMR263W, strain SAP30, active compounds read low 1.01 | S. cerevisiae deletion strains, locus YNL153C, strain GIM3, active compounds read low 1 | S. cerevisiae deletion strains, locus YNL298W, strain CLA4 (second series), active compounds read low 0.993 | S. cerevisiae deletion strains, locus YNL322C, strain KRE1, active compounds read low 1.02 | S. cerevisiae deletion strains, locus YNR030W, strain Alg12, active compounds read low 1.03 | S. cerevisiae deletion strains, locus YOL006C, strain TOP1, active compounds read low 1.02 | S. cerevisiae deletion strains, locus YPL055C, strain LGE1, active compounds read low 0.973 | S. cerevisiae deletion strains, locus YPL241C, strain CIN2, active compounds read low 1.04 | S. cerevisiae deletion strains, locus YPR135W, strain CTF4, active compounds read low 1.03 | S. cerevisiae strains, strain wild type, active compounds read low 1
